Results as given in article PMC5540273 (PLoS ONE, 2017).

What follows are compounds tested on PKN1. Details: concentration: 1 μM, replicates: in singlicate; n = 1.
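Note: KINOMEscan kinase panel screen.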

Compared with `CSc1ccc(-c2cc3ncnc(SCC(=O)O)c3s2)cc1`, `COc1ccc(COc2cc(-n3cnc4ccccc43)sc2C(N)=O)cc1` [GSK1024304] is lower in “%Inh” value: 8% for the first, 0% for the second.

`CCc1nc(-c2cccc(C)c2)c(-c2ccnc(NCc3ccccc3)c2)s1` and `Cc1cccc(-c2nc(Nc3ccc4ncsc4c3)c3ccccc3n2)n1` [GW867588] are the same in “%Inh” value: 14% for the first, 14% for the second.

Going from `COCCNC(=O)c1ccc(-c2cc(C(=O)NC3CC3)cc(F)c2C)cc1` [GW868318] to `Cc1ccc(C(=O)NCC(N)=O)cc1-n1c(C)cc(OCc2ccc(F)cc2F)c(Br)c1=O`, the “%Inh” value rises from 0% to 6%.

`COc1cc2ncn(-c3cc(OCc4sccc4Cl)c(C(N)=O)s3)c2cc1OC` [GSK448459] and `Cl.Oc1cccc(Nc2ccnc3cc(-c4ccncc4)ccc23)c1` [GW494601] are the same in “%Inh” value: 0% for the first, 0% for the second.

`O=C(NCCNc1ccnc(Nc2ccc(F)cc2)n1)c1cc2ccccc2s1` [GSK1379874] and `O=C(NCCNc1ccnc(Nc2ccc(F)cc2)n1)Nc1ccccc1F` [GSK1379880] are the same in “%Inh” value: 0% for the first, 0% for the second.

First: c1ccc(-c2n[nH]cc2-c2ccnc3ccccc23)nc1 [GW271431]
Second: NS(=O)(=O)c1cccc(-c2ccc3nccc(-c4cccc(S(N)(=O)=O)c4)c3c2)c1 [GW867253]
The “%Inh” value of the first is higher: 12% for the first, 0% for the second.

`Cc1nnc(-c2ccc3occ(-c4ccc(C(C)O)cc4)c3c2)o1` (stereo not drawn) and `Fc1ccc(-c2ncn(CCCN3CCOCC3)c2-c2cccnc2)cc1` [SB-211743] are the same in “%Inh” value: 0% for the first, 0% for the second.

In the case of `CCCCCc1nc2c(N)ncnc2n1CCCCC` [SKF-97255], the “%Inh” value is reported as 0%.
